HCMV inh = qHTS Assay for inhibitors of the human cytomegalovirus (HCMV); 410,000 compounds, 4.5% hits; HFF cells, HCMV-luciferase reporter, 72 h; stronger effect = lower value; activity change, negative = inhibition, % at 57.5 µM; AID 1259415, 2018; in the data active means activity change below about -60%; inconclusive means no clear call, values can overlap the other calls; inactive means above about -39%
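Inhibition of viral replication was scored as loss of reporter luminescence in HFFs infected with HCMV-luciferase (MOI 1 PFU/cell) for 72 h; compounds tested at 2 doses, normalized to buffer and Salinomycin controls.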
MARV entry inh = qHTS for inhibitors of binding or entry into cells for Marburg Virus; Marburg virus pseudotyped entry inhibition, cell reporter; Potency, µM (top dose mostly 37.8 µM), most hits filed as inhibitors; 300,000 compounds, 1.8% hits; AID 540276, 2011; calls by dose curve; tested in HEK293 cells
Vaccinia Venus = qHTS for Stage-Specific Inhibitors of Vaccinia Orthopoxvirus: Venus Reporter Primary qHTS. Vaccinia virus Venus reporter expression, fluorescence. Potency, µM (titrated, usually from 36.5 µM), hits mostly inhibitors. AID 720580, 2013. 330,000 compounds, 0.46% hits; calls by dose curve; tested in A549 cells; further: nearly all actives have a fitted effect of over 30% in size
HCV inhibitor = qHTS Assay for Inhibitors of Hepatitis C Virus (HCV). Huh7.5.1 HCVcc-Cre infection, luciferase reporter, 44 h. Potency, µM (doses to about 41.8 µM), actives largely listed as inhibitors. 340,000 compounds, 3.4% hits; active means well fitted inhibition curve with a large enough effect; inconclusive means small, poorly fitted or top-dose-only effect, or another doubt; inactive means no such curve, though single readings can be large or run the other way
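1,000 cells/well; 4 h culture; + compound; + HCVcc-Cre (~0.5 moi); 44 h; luciferase substrate, RT 15 min; read 15 sec.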
LASV entry inh = qHTS for Inhibitors of binding or entry into cells for Lassa Virus | Lassa virus pseudotype entry inhibition, cell reporter | AID 540256, 2011 | 300,000 compounds, 1.2% hits | Potency, µM (top dose mostly 37.9 µM), actives largely listed as inhibitors; calls by dose curve; tested in HEK293 cells; further: nearly all actives have a fitted effect of over 50% in size
Vaccinia mCherry = qHTS for Stage-Specific Inhibitors of Vaccinia Orthopoxvirus: mCherry Reporter Primary qHTS; Vaccinia virus mCherry reporter infection, fluorescence; Potency, µM (series often up to 36.5 µM), actives largely listed as inhibitors; AID 720579, 2013; 310,000 compounds, 0.63% hits; calls by dose curve; tested in A549 cells; further: nearly all actives have a fitted effect of over 35% in size
A number is an active result; i = inactive; ? = inconclusive; nt = no result shown; ! = not confirmed by another sample; [ ] = remark or other dose. In the library only some 7.8% were active in any assay of this set; here they are far more common.

SMILES | HCMV inh | MARV entry inh | Vaccinia Venus | HCV inhibitor | LASV entry inh | Vaccinia mCherry
COc1ccc(NS(=O)(=O)c2cccc(NC(=O)CCC(=O)c3ccc(Cl)cc3)c2)cc1 | -83 | ? | i | 8.9µM | ? | i
O=C(Nc1nnc(-c2ccc(F)cc2)o1)c1cccc([N+](=O)[O-])c1 | -98.2 | ? | ? | 12.6µM | i | ?
Cc1ccc(-n2ncc3c(Nc4cccc(C(F)(F)F)c4)ncnc32)cc1C | -64.8 | nt | i | nt | ? | i
CCN(CC)CCNc1ccc(C)c2sc3ccc(O)cc3c(=O)c12 | -97 | 2.2µM | ? | ? | ? | ?
COc1ccc(Cn2ccc3nc(C)c(C(=O)N4CCN(c5cc(C)ccc5C)CC4)cc3c2=O)cc1 | i | nt | i | nt | i | ?
CC(C)CC(N)c1cn([C@@H](CCC(=O)O)C(=O)N2CCNCC2)nn1 (stereo not given in full) | i | nt | i | i | nt | i
Cc1ccc(CC2(OCCN(C)C)CCC(C(C)(C)C)CC2)cc1 (stereo not given) | ? | 10µM | ? | i | ? | ?
CCOCCc1nn2c(=O)cc(COC(=O)c3cccc(C)c3)nc2s1 | i | nt | i | nt | i | i
Cc1cc(-c2ccnc(-n3ncc(C(=O)N(C)CC(O)c4ccccc4)c3C)n2)c(C)s1 (stereo not given) | nt | nt | i | nt | nt | i
Cc1cc(OC(C)C(=O)Nc2c(C(=O)c3ccc(F)cc3)oc3ccccc23)ccc1Cl (stereo not given) | i | i | i | nt | i | i
CCn1nc(C)c(CNC(=O)c2cc(COc3ccc(F)cc3Cl)on2)c1C | -85 | nt | nt | ? | nt | nt
COc1cccc(NS(=O)(=O)c2ccc3c(c2)CCCN3C(=O)C2CCC2)c1 | i | nt | i | nt | ? | i
Cc1snc(SCc2ccc(F)cc2)c1C#N | i | i | i | i | i | i
CC(Cl)=CCn1c(NCCc2ccccc2)nc2c1c(=O)n(C)c(=O)n2C | -87 | nt | i | nt | nt | i
CCc1ccc(CNC(=O)C(CC)n2nc(C)c3c(C)n(-c4ccccc4)nc3c2=O)cc1 (stereo not given) | i | nt | i | nt | i | ?
CC(=O)Nc1ccc(CC(=O)NCCC(c2ccccc2)c2ccccc2)cc1 | i | ? | i | ? | 0.891µM | i
Cc1cnc(C)c(Nc2nc(C(N)Cc3ccccc3)cs2)n1 (stereo not given) | i | nt | i | nt | nt | i
Cc1ccc(S(=O)(=O)CCSC(=N)N)cc1 | i | ? | ? | 10µM | ? | ?
CCn1c(/C=C\c2ccccc2C)nc2ccccc2c1=O | i | nt | i | ? | nt | i
C[C@@H]1NS(=O)(=O)c2cccc(Cl)c2O[C@@H]1c1ccccc1 | i | nt | nt | nt | nt | nt
NC(=S)N/N=C\c1c2ccccc2cc2ccccc12 | i | ? | ? | 13µM | i | ?
CCCCC1CCC(C(=O)N(C)CC(=O)Nc2cccc(F)c2)CC1 (stereo not given) | i | ? | ? | i | i | ?
COc1cc(C2C(C#N)=C(N)Oc3cc4c(cc32)OCO4)cc(OC)c1OC (stereo not given) | -86 | ? | ? | i | ? | ?
Cc1ccc(C(=O)Nc2nc(-c3ccccn3)cs2)cc1S(=O)(=O)N1CCOCC1 | -97 | nt | nt | 5.6µM | nt | nt
COC(=O)CSc1ncnc2c1sc1nc(-c3ccco3)c3c(c12)CC(C)(C)OC3 | nt | nt | nt | i | nt | nt
SMILES | HCMV inh | MARV entry inh | Vaccinia Venus | HCV inhibitor | LASV entry inh | Vaccinia mCherry
Clc1cccc(-c2ccc3ncnc(NCc4cccs4)c3c2)c1 | i | nt | nt | nt | nt | nt
Cc1ccc(CC(=O)N2CCN(c3cccc(C(F)(F)F)c3)CC2)cc1 | i | i | i | i | ? | nt
COc1cccc(CC(=O)Nc2ccc(S(=O)(=O)N3CCCCC3)cc2)c1 | i | 10µM | i | ? | ? | i
O=C(CCN1C(=O)C2C3C=CC(C4CC34)C2C1=O)OCC(=O)c1ccccc1 (stereo not given) | -83 | i | i | i | i | i
CCOC(=O)c1c(C)[nH]c(C)c1S(=O)(=O)N1CCCC(C(=O)Nc2cccc(C)n2)C1 (stereo not given) | i | nt | i | nt | i | i
C[C@H](NC(=O)c1nc[nH]c1C(=O)N1CCN(C(=O)OC(C)(C)C)CC1)C(=O)OC(C)(C)C | i | nt | i | i | nt | i
CCn1c(=O)c2cc(C(=O)Nc3cc(F)ccc3F)sc2c2ccccc21 | i | i | ? | nt | i | ?
C[C@@]1(CO)[C@H](O)CC[C@@]2(C)[C@H]1CC[C@H]1C[C@@H]3C[C@@]12CC[C@]3(O)CO | nt | 0.52µM | i | i[8.37 µM] | ? | i
Cc1ccc(C)c(NC(=O)c2ccc3c(c2)N(Cc2ccc(F)cc2)C(=O)CS3=O)c1 (stereo not given) | ? | 2.6µM | i | ? | ? | i
COc1cc(C)ccc1Oc1ccc2c(-c3ccccc3)noc2n1 | i | nt | nt | nt | nt | nt
C[C@H]1CCC2[C@](C)(CO)[C@@H](O)CC[C@]2(C)[C@@]12CCC(CO)(CCO)O2 (stereo not given in full) | i | i | i | i | i | i
COCCN1CCN(C(=O)c2cnn(-c3ncc4c(n3)-c3ccc(OC)cc3CC4)c2C2CC2)CC1 | nt | nt | i | nt | nt | i
CC1CCCCN1Cc1nc2c(c(=O)n(C)c(=O)n2C)n1CCc1ccccc1 (stereo not given) | -66.9 | i | i | i | i | nt
Nc1nc(Nc2ccccc2)nc(NCc2ccco2)c1[N+](=O)[O-] | i | ? | ? | ? | i | i
CCCC(C(=O)NC1CCCC1)N(Cc1ccccc1Cl)C(=O)c1snc(C(N)=O)c1N (stereo not given) | ? | 10µM | i | i | i | i
CCOC(=O)N1CCN(C(=O)c2ccc3c(c2)N(Cc2cccc(Cl)c2)C(=O)c2ccccc2S3=O)CC1 (stereo not given) | ? | nt | i[7.34 µM] | 18µM | ? | i[7.34 µM]
Cc1cc(C)c(C(=O)NCc2nc(-c3cccc(NC(=O)C4CCCN(C)C4)c3)oc2C)[nH]1 (stereo not given) | nt | nt | i | nt | nt | i
C(=N\N1CCN(c2ccccn2)CC1)/c1ccccn1 | i | i | i | i | i | i
COc1cc2c(cc1OC)CN(c1nc(CN3CCCCC3)nc3sc4c(c13)CCCC4)CC2 | i | ? | i | 22µM | ? | i
Cc1cnc(C)c(Nc2nc(C(N)Cc3ccc(C(F)(F)F)cc3)cs2)n1 (stereo not given) | i | nt | ? | nt | nt | 11µM
CCN1CCN(c2ccc(NC(=O)COc3ccc(Cl)cc3C)cc2)CC1 | ? | nt | nt | 10µM | nt | nt
O=[N+]([O-])c1ccc(NCCCN2CCOCC2)c([N+](=O)[O-])c1 | i | ? | i | i | i | i
Oc1ccccc1-c1nc(NCC2CCCO2)c2ccccc2n1 (stereo not given) | i | i | i | 13µM | i | i
CCCCCCCCNc1ncnc2ccccc12 | nt | ? | ? | 0.794µM | ? | ?
CN1CCN(CCCNC(=O)c2ccc(/C=C3\Oc4ccccc4N(Cc4ccccc4F)C3=O)cc2)CC1 | i | nt | nt | 14.1µM | nt | nt
COc1cccc(C(=O)Nc2ccc(-c3cn4cccnc4n3)cc2)c1OC | i | ? | i | nt | ? | i

Source: PubChem (National Center for Advancing Translational Sciences (NCATS))
